How the values were obtained:
Assay in all cases: growth AUC relative to DMSO control (median of replicates) (fraction); higher = more growth (less inhibition), active = hit call of the paper
Details in all cases: 20 µM; 24 h;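 active = AUC reduced over 20% with Padj below 0.05 in at least 2 of 3 replicates; inactive = otherwise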
[1] = system: Akkermansia muciniphila
Outline: (§1)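 Starting at OD600 0.05, gut bacterial monocultures in mGAM were grown anaerobically at 37 °C with 20 µM compound (1% DMSO) under pierced gas-permeable seals. OD600 was read every hour for 24 h, and the lowest OD of each curve was set to 0. Area under the growth curve was normalised to the plate median of solvent-only wells, or to row and column medians on the industrial chemical plate, and the median of three biological replicates grown on separate days is given.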

[2] = system: Bacteroides caccae
Outline: as §1

[3] = system: Bacteroides clarus
Outline: as §1

[4] = system: Bacteroides dorei
Outline: as §1

[5] = system: Bacteroides stercoris
Outline: as §1

[6] = system: Bacteroides thetaiotaomicron
Outline: as §1

[7] = system: Bacteroides uniformis
Outline: as §1

[8] = system: Bifidobacterium longum subsp. longum
Outline: as §1

[9] = system: Clostridium difficile
Outline: as §1

[10] = system: Collinsella aerofaciens
Outline: as §1

[11] = system: Coprococcus comes
Outline: as §1

[12] = system: Escherichia coli ED1a
Outline: as §1

[13] = system: Escherichia coli IAI1
Outline: as §1

[14] = system: Eubacterium rectale
Outline: as §1

[15] = system: Fusobacterium nucleatum subsp. animalis
Outline: as §1

[16] = system: Lactobacillus gasseri
Outline: as §1

[17] = system: Lactobacillus paracasei
Outline: as §1

[18] = system: Odoribacter splanchnicus
Outline: as §1

[19] = system: Parabacteroides distasonis
Outline: as §1

[20] = system: Parabacteroides merdae
Outline: as §1

Measured: growth AUC

CC(C)OC(=O)C(C(=O)OC(C)C)=C1SCCS1
active: [19] 0.782
inactive: [1] 1.07 | [2] 0.993 | [3] 1.01 | [4] 0.995 | [5] 0.955 | [6] 0.974 | [7] 1.01 | [8] 1.04 | [9] 1.02 | [10] 0.984 | [11] 1.06 | [12] 1.01 | [13] 0.988 | [14] 1.02 | [15] 1.02 | [16] 0.977 | [17] 0.98 | [18] 0.995 | [20] 1.01

O=[N+]([O-])c1ccc2ccc3cccc4ccc1c2c34
inactive: [1] 0.948 | [4] 0.851 | [7] 0.877 | [8] 1.3 | [9] 0.913 | [10] 0.983 | [11] 0.972 | [12] 0.988 | [13] 0.99 | [16] 0.99 | [17] 1.02
active: [2] 0.59 | [3] 0.783 | [5] 0.179 | [6] 0.737 | [14] 0.577 | [15] 0.401 | [18] 0.0656 | [19] 0.579 | [20] 0.495

CN(C)C(=O)Nc1ccc(Cl)cc1
inactive: [1] 0.948 | [2] 1.02 | [3] 0.971 | [4] 1.01 | [5] 1.05 | [6] 0.973 | [7] 1.02 | [8] 0.99 | [9] 0.979 | [10] 1.03 | [11] 0.985 | [12] 1.01 | [13] 0.97 | [14] 0.996 | [15] 1.02 | [16] 1.05 | [17] 1.03 | [18] 0.963 | [19] 0.938 | [20] 1

Nc1nc(N)nc(N)n1
active: [5] 0.792 | [18] 0.119
inactive: [1] 0.956 | [2] 1.02 | [3] 0.881 | [4] 1.03 | [6] 0.968 | [7] 0.972 | [8] 1.15 | [9] 0.989 | [10] 1.03 | [11] 0.978 | [12] 0.991 | [13] 1.02 | [14] 0.944 | [15] 1 | [16] 1.01 | [17] 1.05 | [19] 1.23 | [20] 0.981

COc1cc(OC)nc(Oc2cccc(Oc3nc(OC)cc(OC)n3)c2C(=O)[O-])n1.[Na+]
inactive: [1] 0.934 | [2] 0.973 | [3] 0.963 | [4] 1.02 | [5] 0.99 | [6] 1.01 | [7] 1 | [8] 0.965 | [9] 1.06 | [10] 1.02 | [11] 0.98 | [12] 0.989 | [13] 0.979 | [14] 1.01 | [15] 1.04 | [16] 0.958 | [17] 0.982 | [18] 1.01 | [19] 0.994 | [20] 1.01

CSc1nc(NC(C)C)nc(NC(C)C)n1
inactive: [1] 0.876 | [2] 1.02 | [3] 0.976 | [4] 1.01 | [5] 0.95 | [6] 0.949 | [7] 0.983 | [8] 1.08 | [9] 1.02 | [10] 1.04 | [11] 0.999 | [12] 1.01 | [13] 0.976 | [14] 0.917 | [15] 0.922 | [16] 1.12 | [17] 0.944 | [18] 0.981 | [19] 1.02 | [20] 0.991

CCC(CC)Nc1c([N+](=O)[O-])cc(C)c(C)c1[N+](=O)[O-]
inactive: [1] 1.03 | [2] 0.888 | [3] 0.942 | [4] 0.91 | [5] 0.86 | [6] 0.96 | [7] 0.954 | [8] 1 | [9] 0.962 | [10] 0.909 | [11] 0.982 | [12] 0.987 | [13] 0.947 | [14] 0.979 | [15] 0.93 | [16] 0.858 | [17] 0.935 | [18] 1.11 | [19] 0.974 | [20] 0.942

O=c1oc2ccccc2c(O)c1C1CC(c2ccc(-c3ccccc3)cc2)Cc2ccccc21 (stereo not given)
inactive: [1] 0.831 | [2] 0.895 | [4] 0.904 | [7] 0.858 | [8] 0.886 | [9] 0.803 | [10] 0.975 | [11] 0.946 | [12] 1 | [13] 0.959 | [14] 0.502 | [15] 1.02 | [16] 0.574 | [17] 0.887 | [18] 0.959
active: [3] 0.66 | [5] 0.00795 | [6] 0.76 | [19] 0.0292 | [20] 0.0278
